Results published in PubChem BioAssay (NCATS).
Inconclusive results are not listed. Activity calls are given as the source filed them. Calls follow the shape of the dose curve; as a rule, active = well fitted curve in the direction sought with a large enough effect; inconclusive = small, poorly fitted or top-dose-only effect, or another doubt; inactive = no such curve, though single readings can be large; an effect the other way counts as inactive or inconclusive.

What was measured:
[1] = qHTS of pediatric cancer cell lines to identify multiple opportunities for drug repurposing: Primary screen for control Hh wild type fibroblast cells (AID 1347106);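 also: series mostly up to about 46 µM; a drop in luminescence marks cytotoxicity and a rise apparent proliferation; nearly all actives have a fitted effect of over 55% in size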
Summary of the method: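 Cells (500-1,000/well) in growth media were settled 5 h at 37 degrees C, then given compounds for 48 h. Viability was read as CellTiter-Glo luminescence. Primary runs used MIPE at 11 points (0.78 nM-46 µM) and NPC at 8 points (0.59 nM-46 µM); follow-ups used 11 points.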

[2] = qHTS of pediatric cancer cell lines to identify multiple opportunities for drug repurposing: Primary screen for Rh41 cells (AID 1347108); also: nearly all actives have a fitted effect of over 70% in size; also: potency is read from the fitted curve at half-maximal effect
Summary of the method: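 Viability was measured as metabolically active cells after 48 hours of treatment, read by CellTiter-Glo luminescence. Compounds were tested at multiple final concentrations, giving concentration-response curves.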

[3] = qHTS of pediatric cancer cell lines to identify multiple opportunities for drug repurposing: Primary screen for Rh30 cells (AID 1347107); also: series mostly up to about 46 µM; nearly all actives have a fitted effect of over 75% in size
Summary of the method: (§1)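 Viability after 48 h compound treatment at 37C, 500-1,000 cells/well, read as ATP luminescence with CellTiter-Glo. Primary screens used 11-point (MIPE, 0.78 nM-46 µM) or 8-point (NPC, 0.59 nM-46 µM) final concentrations; follow-up screens used 11-point dilutions.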

[4] = qHTS of pediatric cancer cell lines to identify multiple opportunities for drug repurposing: Confirmatory screen for NB1643 cells (AID 1347109); also: nearly all actives have a fitted effect of over 45% in size; also: potency is read from the fitted curve at half-maximal effect
Summary of the method: as §1

[5] = qHTS of pediatric cancer cell lines to identify multiple opportunities for drug repurposing: Confirmatory screen for A673 cells (AID 1347110); also: nearly all actives have a fitted effect of over 65% in size; also: potency is read from the fitted curve at half-maximal effect
Summary of the method: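 Forty-eight-hour viability assay. Follow-up compounds ran at 11-point dilutions; positive control bortezomib at 2.3 uM final, neutral control DMSO.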

[6] = qHTS of pediatric cancer cell lines to identify multiple opportunities for drug repurposing: Confirmatory screen for SK-N-MC cells (AID 1347111);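 also: potency is read from the fitted curve at half-maximal effect; cells exposed to compound for 48 h before the readout; nearly all actives have a fitted effect of over 70% in size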
Summary of the method: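 SK-N-MC cells at 500-1,000 cells/well in growth media were pre-incubated 5 h, then exposed to compounds at 11-point dilutions for 48 h at 37 degrees C, 5% CO2. Viability was read as CellTiter-Glo luminescence.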

[7] = qHTS of pediatric cancer cell lines to identify multiple opportunities for drug repurposing: Confirmatory screen for LAN-5 cells (AID 1347113); also: nearly all actives have a fitted effect of over 65% in size; also: potency is read from the fitted curve at half-maximal effect
Summary of the method: as §1

[8] = qHTS of pediatric cancer cell lines to identify multiple opportunities for drug repurposing: Confirmatory screen for DAOY cells (AID 1347114); also: nearly all actives have a fitted effect of over 65% in size; also: potency is read from the fitted curve at half-maximal effect
Summary of the method: (§2)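 Viability measured as metabolically active cells via CellTiter-Glo luminescence following 48 hours of compound exposure, 11-point dilutions in confirmatory testing. 500-1,000 cells/well plated 5 hours before dosing; controls were DMSO and 2.3 µM bortezomib.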

[9] = qHTS of pediatric cancer cell lines to identify multiple opportunities for drug repurposing: Confirmatory screen for NB-EBc1 cells (AID 1347115); also: nearly all actives have a fitted effect of over 45% in size; also: potency is read from the fitted curve at half-maximal effect
Summary of the method: as §1

[10] = qHTS of pediatric cancer cell lines to identify multiple opportunities for drug repurposing: Confirmatory screen for SJ-GBM2 cells (AID 1347116); also: nearly all actives have a fitted effect of over 60% in size
Summary of the method: as §2

Measured: Potency

CCCc1nc(C)c2c(=O)[nH]c(-c3cc(S(=O)(=O)N4CCN(CC)CC4)ccc3OCC)nn12
active: [2] 14.8 µM
inactive: [1]

Nc1nc(N)c2nc(CNc3ccc(C(=O)NC(CCC(=O)O)C(=O)O)cc3)cnc2n1 (stereo unspecified)
active: [5] 1.04 µM | [6] 0.329 µM
inactive: [3] | [2] | [4] | [7]

C[C@@H]1C[C@H]2[C@@H]3CCC4=CC(=O)C=C[C@]4(C)[C@@]3(Cl)[C@@H](O)C[C@]2(C)[C@@]1(OC(=O)c1ccco1)C(=O)CCl
active: [4] 0.369 µM | [5] 2.61 µM | [6] 0.827 µM | [7] 0.233 µM | [8] 10.4 µM
inactive: [1] | [3]

CC(C)(C)NC(=O)[C@H]1CC[C@H]2[C@@H]3CC[C@H]4NC(=O)C=C[C@]4(C)[C@H]3CC[C@]12C
inactive: [3] | [2]

COc1ccc(C(=O)CC(=O)c2ccc(C(C)(C)C)cc2)cc1
active: [6] 26.1 µM
not listed: [2]
inactive: all other assays above

CC(C)(C)C(=O)OCOP(=O)(COCCn1cnc2c(N)ncnc21)OCOC(=O)C(C)(C)C
inactive: [1] | [3] | [8] | [10]
active: [4] 8.27 µM | [5] 4.65 µM | [6] 0.329 µM | [7] 9.27 µM | [9] 8.27 µM

COc1nc(N)nc2c1ncn2[C@@H]1O[C@H](CO)[C@@H](O)[C@@H]1O
active: [5] 1.85 µM | [6] 2.93 µM
not listed: [2]
inactive: all other assays above

O=C(NCC1CN(c2ccc(N3CCOCC3=O)cc2)C(=O)O1)c1ccc(Cl)s1 (stereo unspecified)
active: [6] 2.93 µM
not listed: [4] | [5] | [7]
inactive: all other assays above
